# Only some compounds are listed: those with a hit (about 11% of all), similar ones and a draw of the others.
# BAZ2B inh = blocks human BAZ2B. AID 504333. hit rate 4.4% among 360,000. Q9UIF8. Potency, µM (doses to about 114 µM), for inactives: at the highest dose activity change, negative = inhibition, usual class: inhibitors. AlphaScreen BAZ2B-H3K14Ac peptide displacement; further: potency means the concentration at half of the fitted maximal effect; on the % scale 0 is the no-effect control and ±100 the full control effect; nearly all actives have a fitted effect of over 60% in size
#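 BAZ2B (50 nM) with biotin-H3(5-23)K14Ac peptide (50 nM) in PBS pH 7.4, 0.01% Tween-20, preformed 30 min, then compound 30 min at room temperature; top concentration 110uM. AlphaScreen streptavidin donor/nickel chelate acceptor beads (10 ug/mL final), 20 min dark, signal read.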
# PI5P4Ka inh = blocks human PI5P4K alpha kinase activity. PI5P4Kalpha enzyme, ADP-Glo luminescence, 60 min; hits give low values. max response, %. hit rate 1.2% among 330,000. AID 652105; active means max response of -50% or lower; inconclusive means between -30% and -50%; inactive means -30% or higher; further: value at the top dose of about 77 µM; on the % scale 0 is the no-effect control and ±100 the full control effect
# Target sequence (P48426 whole entry, looked up): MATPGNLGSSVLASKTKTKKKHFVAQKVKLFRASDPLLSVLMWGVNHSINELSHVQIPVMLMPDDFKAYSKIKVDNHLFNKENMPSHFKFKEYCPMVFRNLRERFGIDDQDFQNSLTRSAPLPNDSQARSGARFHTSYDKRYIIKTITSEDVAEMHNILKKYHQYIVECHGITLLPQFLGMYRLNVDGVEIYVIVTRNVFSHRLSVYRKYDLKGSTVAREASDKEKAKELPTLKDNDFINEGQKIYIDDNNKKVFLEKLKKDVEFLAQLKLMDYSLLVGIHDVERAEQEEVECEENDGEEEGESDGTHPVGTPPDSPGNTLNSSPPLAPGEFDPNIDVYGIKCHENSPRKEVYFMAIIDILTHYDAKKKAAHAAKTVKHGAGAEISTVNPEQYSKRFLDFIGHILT
#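 Controls without substrate or without enzyme flank wells where PI5P4Kalpha converts substrate using 5 microM ATP (final). Incubation lasts 60 minutes at room temperature; ADP formed is read by ADP-Glo luminescence.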
# HP1b binding inh = inhibitors of HP1-beta chromodomain binding to methylated histone tails | P83916 | AlphaScreen HP1-beta / biotin-H3K9me3 peptide binding | Potency, µM (top dose mostly 114 µM), inactives show at the highest dose activity change, negative = inhibition, hits mostly inhibitors | hit rate 0.56% among 390,000 | AID 540317; further: potency means the concentration at half of the fitted maximal effect; nearly all actives have a fitted effect of over 70% in size
# Target sequence (P83916 whole entry, looked up): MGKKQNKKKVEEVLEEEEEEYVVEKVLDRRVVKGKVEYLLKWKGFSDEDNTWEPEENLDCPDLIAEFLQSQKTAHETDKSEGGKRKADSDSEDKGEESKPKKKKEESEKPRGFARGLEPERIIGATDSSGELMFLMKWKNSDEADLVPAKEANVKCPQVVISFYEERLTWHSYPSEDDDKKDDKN
#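 AlphaScreen: HP1-beta (50 nM) preformed 30 min with biotin-H3(1-18)K9me3 peptide (50 nM) in PBS pH 7.4, 0.01% Tween-20. Compound added for 30 min at RT, then streptavidin donor/nickel chelate acceptor beads (10 ug/mL) for 30 min.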
# L3MBTL1 inh = inhibitors of human L3MBTL1. Q9Y468. AlphaScreen L3MBTL1–H3K9me1 peptide binding. Potency, µM (top dose mostly 57.1 µM), without a hit: top-dose activity, negative = inhibition, usual class: inhibitors. hit rate 0.66% among 230,000. AID 485360; further: potency means the concentration at half of the fitted maximal effect; on the % scale 0 is the no-effect control and ±100 the full control effect; nearly all actives have a fitted effect of over 60% in size
#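 First, the protein-peptide complex forms for 30 min at room temperature (L3MBTL1 50 nM, biotinylated H3K9me1 peptide 75 nM). Next, compounds are pin-transferred and incubated 30 min. Finally, AlphaScreen beads are added and read after 30 min.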
# JMJD2A Tudor inh = JMJD2A Tudor domain (human) inhibition | AID 504339 | hit rate 4.4% among 390,000 | O75164 | Potency, µM (titrated, usually from 114 µM), for the others: top-dose activity change, negative = inhibition, most hits filed as inhibitors | AlphaScreen JMJD2A-Tudor / H3K4me3 peptide binding; further: potency means the concentration at half of the fitted maximal effect; on the % scale 0 is the no-effect control and ±100 the full control effect; nearly all actives have a fitted effect of over 50% in size
# G9a inh = inhibitors of human histone lysine methyltransferase G9a | Potency, µM (highest dose often 102 µM), for the others: at the top dose activity, negative = inhibition, actives largely listed as inhibitors | hit rate 8.8% among 350,000 | Q96KQ7 | AID 504332 | G9a H3K9 monomethylation, AlphaScreen, 2 h; further: potency means the concentration at half of the fitted maximal effect; on the % scale 0 is the no-effect control and ±100 the full control effect; nearly all actives have a fitted effect of over 75% in size
#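 Quantitative HTS format: methyltransferase activity on a biotin-tagged H3K9 peptide is measured by AlphaScreen, using a rabbit anti-monomethyl-H3K9 antibody with streptavidin donor and anti-IgG acceptor beads. Final levels are 20 nM enzyme, 500 nM peptide, 20 uM SAM; 2 h RT.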
# Starred values were filed as active, the others as inactive; ? = inconclusive; . = no result shown; [ ] = dose if it differs, or a comment. Unless noted, the call rests on the fitted dose curve; in most records, active means well fitted inhibition curve with a large enough effect; inconclusive means small, poorly fitted or top-dose-only effect; inactive means no such curve, though single readings can be large or run the other way.
SMILES,BAZ2B inh,PI5P4Ka inh,HP1b binding inh,L3MBTL1 inh,JMJD2A Tudor inh,G9a inh
O=S(=O)(c1cccc2ccccc12)N1CCN(c2ccc(Cl)c(Cl)c2)CC1,-10.5%,.,40.0%,.,9.0%,16.1%[59 µM]
COc1ccc(-c2sc3cc(OC)c(OC)cc3c2C#CCO)cc1,.,5.0,24.2%,?,20µM*,.
CN(CCC(=O)c1ccccc1)CCC(=O)c1ccccc1,4.8%,1.0,14.4%,.,-11.2%,31.6µM*
Cc1ccc(-c2nc(N=Nc3ccc(O)cc3)n[nH]2)cc1,?,-16.6,-27.6%,-15.1%,?,50.1µM*
CN1C(=O)c2ccccc2C(C(=O)O)C1c1cn(C)c2ccccc12 (stereo unspecified),-0.2%[57.1 µM],-0.6,?,-6.9%,44.7µM*,-14.5%
COc1cc(/C=C2\SC(=S)N(NC(=O)c3ccc(O)cc3)C2=O)ccc1O,39.8µM*,-22.0,56.2µM*,.,?,-47.1%[12.7 µM]
CC1=C(C(=O)OCC(Br)(Br)Br)C(c2ccc(Br)cc2)NC(=O)N1CCCC(=O)O (stereo unspecified),-10.2%,.,.,9.2%,.,-94.8%
Cc1ccc(-c2csc3ncnc(NCCC(=O)O)c23)cc1,16.6%,?,65.7%,62.7%,-12.9%,.
COc1ccc2oc(C(=O)Nc3nc(-c4ccccn4)cs3)c(C)c2c1,-0.2%,?,9.7%,25.1µM*,-22.3%,50.1µM*
CC(C)N(CCn1cnc2c([nH]c3ccccc32)c1=O)C(C)C,2.0%,-10.0,37.5%,8.1%,0.7%[11.4 µM],.
CN(C)c1ccc(C(=S)N2CCCCCC2)cc1,?,.,-26.3%,.,?,8.91µM*
Cc1nc(C)c(-c2csc(Nc3ccc(C(=O)O)c(O)c3)n2)s1,?,-72.5*,-4.2%,3.9%,-32.1%,?
Cc1ccccc1NC(=S)NC(NC(=O)COc1ccccc1)C(Cl)(Cl)Cl (stereo unspecified),8.8%,0.9,19.3%,7.8%,-6.4%,8.4%
O=C(Nc1ccc(F)cc1F)c1cc(-c2ccco2)nc2ccccc12,4.5%,?,17.3%,.,-11.7%,44.7µM*
CCOc1cccc(/C=N/NC(=O)c2cccnc2)c1O,31.6µM*,3.9,58.2%,-25.0%,89.1µM*,32.2%
O=C(O)c1cccc(N2C(=O)c3ccc(C(=O)c4cccc([N+](=O)[O-])c4)cc3C2=O)c1,-17.6%,-0.1,34.8%,.,-14.0%,56.2µM*
COc1ccc(-c2nn(C)c3sc(C(=O)N4CCN(c5cccc(C)c5C)CC4)cc23)cc1OC,.,.,12.0%,.,-20.3%,-3.6%[59 µM]
Cc1oc(-c2cccc(Cl)c2)nc1CN1CCC(C(=O)NC2CC2)CC1,1.3%,-2.8,-19.4%,.,-21.9%,11.5%[59 µM]
COc1ccc(NC(=O)CCc2c(C)nn(-c3ccc(N4CCOCC4)nn3)c2C)cc1Cl,-28.4%,.,5.7%,.,-34.0%,-1.6%[59 µM]
CCOC(=O)/C=C(C)/C=C/C=C(C)/C=C/c1c(C)cc(OC)c(C)c1C,.,.,.,.,.,41.0%[12.7 µM]
O=C(O)c1cccc(Nc2c3ccccc3nc3ccccc23)c1,20.6%,-1.5,20.6%,57.1%,-14.3%,.
COC(=O)C1=C(C)N(Cc2ccc(C)cc2)C(=O)/C1=C\c1cc(OC)c(OC)c(OC)c1,39.8µM*,15.1,-21.5%,-3.3%,11.2µM*,25.1µM*
CC(OC(=O)CCc1nc2ccccc2c(=O)[nH]1)C(=O)NC1CCCC1 (stereo unspecified),11.4%,-13.8,22.2%,-4.0%,-17.5%,-13.9%
COc1ccccc1N1CCN(c2ccc([N+](=O)[O-])cc2Cl)CC1,?,19.3,?,-6.4%,?,3.16µM*
Clc1cccc(/C=N/Nc2ncnc3ccccc23)c1,35.5µM*,-0.6,-7.0%,-9.0%,?,.
SMILES,BAZ2B inh,PI5P4Ka inh,HP1b binding inh,L3MBTL1 inh,JMJD2A Tudor inh,G9a inh
CN(C)c1ncc2nc(-c3ccccc3)c(=O)n(Cc3ccc(F)cc3)c2n1,.,.,.,.,.,1.7%[0.501 µM]
Cc1cccc(NC(=O)C(=O)C2C(=O)Nc3ccccc32)c1 (stereo unspecified),-13.3%,5.5,29.4%,-1.2%,-35.5%,44.7µM*
Cc1ccc(/C=C/C(=O)Nc2ccccc2C(N)=O)o1,-2.3%[57.1 µM],.,5.4%,.,-18.2%,10µM*
COc1ccc(-c2nc3ccc(NS(C)(=O)=O)cc3o2)cc1,-12.5%,.,20.5%,.,-15.9%,-31.3%[59 µM]
COc1ccc(-c2nc3ccccc3c(=O)n2Cc2ccco2)cc1COc1ccc(NC(C)=O)cc1,.,.,.,.,-21.1%,.
O=C(NCC(c1ccc2c(c1)OCO2)N1CCN(c2ccccc2)CC1)c1ccccc1 (stereo unspecified),?,.,-5.4%[57 µM],.,?,-32.8%[59 µM]
O=C(c1ccccc1[N+](=O)[O-])n1cnc2ccccc21,?,1.9,0.0%,2.4%,-25.8%,?
CCN(CC)C(=O)Cn1c(=O)n(CCCCCC(=O)NCc2ccc(C)cc2)c(=O)c2sccc21,0.4%,.,32.5%,.,2.7%,6.5%[59 µM]
Fc1ccc(CN2CCN(c3ncccn3)CC2)cc1,?,.,?,.,10µM*,10µM*
S=c1[nH]nc(-c2ccco2)n1/N=C/c1ccccc1Cl,1.4%,-0.3,21.7%,-7.7%,31.6µM*,1.41µM*
O=C(CN1C(=O)CC(c2ccco2)Sc2ccccc21)NCC1CCCO1 (stereo unspecified),-0.9%,.,5.1%,-2.7%,-26.8%,11.2µM*
Cc1ccc(C(c2nnnn2CS(=O)(=O)c2ccc(C)cc2)N2CCN(c3ncccn3)CC2)cc1 (stereo unspecified),4.4%,1.9,20.8%,-8.4%,-7.4%,-4.5%[59 µM]
CC[n+]1c(/C=C2\C=C(C)CC(C)(C)C2)sc2ccccc21,56.2µM*,.,-34.8%,0.4%,39.8µM*,?
O=C(N/N=C/c1ccc(-c2cccc([N+](=O)[O-])c2)o1)c1cccs1,-15.6%,-6.7,18.7%,-15.6%,-7.5%[11.4 µM],4.4%
Cc1nn(Cc2ccccc2)c(Cl)c1/C=C1\NC(=S)NC1=O,-24.3%,-22.7,12.5%,10.2%,-20.7%,39.8µM*
Cc1ccc(-n2c(-c3ccccc3)n[nH]c2=S)c(C)c1,-5.3%,-0.5,41.1%,-7.2%,?,1.78µM*
Cc1cccc(S(=O)(=O)NNC(=O)Cc2cccn2C)c1,-28.4%,?,-29.8%,2.4%,39.8µM*,50.1µM*
COc1ccc(C(=O)CCN2CCN(c3ccccc3F)CC2)cc1,-32.7%,0.2,51.5%,42.0%[11.4 µM],-4.4%[11.4 µM],?
